Several values for one entry are separate records, joined by “and”; a condition that tells them apart may be missing. Equal entries are not always repeated. Results filed as inconclusive are left out. Where a call stands in place of a potency, no number is given. Some compounds were tested as several samples or in several runs, with calls that do not always agree. Activity calls are given as the source filed them. The call rests on the fitted dose curve; in most records, active means well fitted curve in the direction sought with a large enough effect; inconclusive means small, poorly fitted or top-dose-only effect, or another doubt; inactive means no such curve, though single readings can be large; an effect the other way counts as inactive or inconclusive.
What was measured:
[1] = biological target: Cytochrome P450 2C9 (Homo sapiens) (UniProt P11712); experiment: qHTS Assay for Inhibitors and Substrates of Cytochrome P450 2C9 (AID 883); details: recombinant CYP2C9, luciferin-H luminescence, 60 min; series mostly up to 11.4 µM; further: nearly all actives have a fitted effect of over 60% in size; further: potency means the concentration at half of the fitted maximal effect
Sequence of Cytochrome P450 2C9 (Homo sapiens) (P11712 whole entry, looked up): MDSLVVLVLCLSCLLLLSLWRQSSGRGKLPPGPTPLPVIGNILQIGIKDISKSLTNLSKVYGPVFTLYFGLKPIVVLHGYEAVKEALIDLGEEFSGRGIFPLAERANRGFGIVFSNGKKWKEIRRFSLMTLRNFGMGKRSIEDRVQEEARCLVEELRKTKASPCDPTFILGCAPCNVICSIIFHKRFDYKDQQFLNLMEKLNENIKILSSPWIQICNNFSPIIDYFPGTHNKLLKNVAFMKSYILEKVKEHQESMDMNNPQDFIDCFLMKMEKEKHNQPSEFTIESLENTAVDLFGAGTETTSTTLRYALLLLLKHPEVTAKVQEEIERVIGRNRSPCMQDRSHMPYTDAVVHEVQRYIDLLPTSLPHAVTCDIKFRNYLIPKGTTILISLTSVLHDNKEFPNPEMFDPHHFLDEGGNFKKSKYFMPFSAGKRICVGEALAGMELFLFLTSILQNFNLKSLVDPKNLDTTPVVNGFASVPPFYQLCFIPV
Method in brief: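 Human CYP2C9 (10nM) hydroxylated Luciferin-H (100uM, at its KM) to luciferin in 25mM KPO4. Compound was preincubated 10 min at 37C, then NADPH regeneration started a 60 min reaction at 37C. Luminescence was read after detection reagent, normalized to 57uM sulphaphenazole.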

[2] = biological target: Cytochrome P450 3A4 (Homo sapiens) (UniProt P08684); experiment: qHTS Assay for Inhibitors and Substrates of Cytochrome P450 3A4 (AID 884); details: recombinant CYP3A4, Luciferin-PPXE luminescence; series mostly up to 57.1 µM; further: nearly all actives have a fitted effect of over 50% in size
Sequence of Cytochrome P450 3A4 (Homo sapiens) (P08684 whole entry, looked up): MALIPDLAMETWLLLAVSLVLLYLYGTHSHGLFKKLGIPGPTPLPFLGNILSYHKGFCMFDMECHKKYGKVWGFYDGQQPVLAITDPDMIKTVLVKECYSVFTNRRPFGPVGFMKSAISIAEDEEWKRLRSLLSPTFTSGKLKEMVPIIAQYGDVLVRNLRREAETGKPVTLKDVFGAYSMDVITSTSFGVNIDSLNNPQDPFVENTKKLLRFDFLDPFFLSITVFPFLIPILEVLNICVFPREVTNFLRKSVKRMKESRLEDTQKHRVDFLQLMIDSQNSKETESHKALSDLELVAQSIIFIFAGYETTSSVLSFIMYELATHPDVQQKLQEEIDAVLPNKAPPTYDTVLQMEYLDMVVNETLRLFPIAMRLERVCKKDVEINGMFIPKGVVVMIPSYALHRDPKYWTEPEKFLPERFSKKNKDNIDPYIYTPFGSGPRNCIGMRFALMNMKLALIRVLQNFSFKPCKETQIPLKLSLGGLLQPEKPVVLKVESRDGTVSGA
Method in brief: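 Luminescent readout of luciferin produced by CYP3A4 (20 nM) dealkylation of Luciferin-PPXE, 25 uM (its KM). NADPH-driven reaction ran 60 min at RT after 10 min compound preincubation; data scaled to 57 uM ketoconazole as 100% inhibition.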

[3] = biological target: Cytochrome P450 2D6 (Homo sapiens) (UniProt P10635); experiment: qHTS Assay for Inhibitors and Substrates of Cytochrome P450 2D6 (AID 891); details: recombinant CYP2D6, luciferin-ME EGE luminescence; series mostly up to 11.4 µM;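 further: luciferin methyl ether substrate demethylated by CYP2D6 with NADPH regeneration; nearly all actives have a fitted effect of over 60% in size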
Sequence of Cytochrome P450 2D6 (Homo sapiens) (P10635 whole entry, looked up): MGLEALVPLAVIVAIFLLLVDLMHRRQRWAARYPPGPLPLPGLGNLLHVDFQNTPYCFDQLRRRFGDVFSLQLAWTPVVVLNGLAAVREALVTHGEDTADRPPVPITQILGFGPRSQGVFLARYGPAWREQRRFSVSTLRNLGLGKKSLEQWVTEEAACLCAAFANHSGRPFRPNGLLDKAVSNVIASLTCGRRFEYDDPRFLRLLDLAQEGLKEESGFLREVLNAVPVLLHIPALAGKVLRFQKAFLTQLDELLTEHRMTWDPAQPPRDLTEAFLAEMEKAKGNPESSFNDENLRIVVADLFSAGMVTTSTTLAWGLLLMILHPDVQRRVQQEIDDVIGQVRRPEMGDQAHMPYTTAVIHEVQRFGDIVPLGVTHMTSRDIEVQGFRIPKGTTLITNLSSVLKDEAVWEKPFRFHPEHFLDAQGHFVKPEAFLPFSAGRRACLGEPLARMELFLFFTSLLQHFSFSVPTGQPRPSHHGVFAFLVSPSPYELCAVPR
Method in brief: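 Luminescent read-out of luciferin formed by 5 nM human CYP2D6 demethylating 30 uM Luciferin-ME EGE (Km level) over 60 min at room temperature after NADPH regeneration addition. Data normalized to full inhibition by 1.43 uM quinidine.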

[4] = biological target: Cytochrome P450 2C19 (Homo sapiens) (UniProt P33261); experiment: qHTS Assay for Inhibitors and Substrates of Cytochrome P450 2C19 (AID 899); details: recombinant CYP2C19, luciferin-H EGE luminescence; series mostly up to 11.4 µM; further: nearly all actives have a fitted effect of over 60% in size; further: potency means the concentration at half of the fitted maximal effect
Sequence of Cytochrome P450 2C19 (Homo sapiens) (P33261 whole entry, looked up): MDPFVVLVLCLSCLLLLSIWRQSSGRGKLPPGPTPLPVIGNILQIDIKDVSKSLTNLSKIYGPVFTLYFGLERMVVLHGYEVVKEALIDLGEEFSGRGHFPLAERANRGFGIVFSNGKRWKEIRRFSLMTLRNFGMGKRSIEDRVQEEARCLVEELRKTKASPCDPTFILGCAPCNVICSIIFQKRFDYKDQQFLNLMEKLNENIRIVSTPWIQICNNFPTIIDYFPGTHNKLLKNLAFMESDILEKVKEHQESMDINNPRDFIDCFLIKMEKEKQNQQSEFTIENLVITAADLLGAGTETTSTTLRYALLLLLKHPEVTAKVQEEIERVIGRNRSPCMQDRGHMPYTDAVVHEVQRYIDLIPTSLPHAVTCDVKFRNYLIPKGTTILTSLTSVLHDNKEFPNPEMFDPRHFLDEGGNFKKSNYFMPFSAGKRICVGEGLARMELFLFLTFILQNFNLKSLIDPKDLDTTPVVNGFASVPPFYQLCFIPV
Method in brief: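 Human CYP2C19 (5nM) with Luciferin-H EGE at 10uM (its KM) in 50mM KPO4 was preincubated with compound for 10 min at 37C. NADPH regeneration started a 60 min 37C reaction. Luciferin was read by luminescence, normalized to 57uM ketoconazole.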

[5] = biological target: Cytochrome P450 3A4 (Homo sapiens) (UniProt P08684); experiment: qHTS Assay for Activators of Cytochrome P450 3A4 (AID 885); details: recombinant CYP3A4, Luciferin-PPXE luminescence, 60 min; series mostly up to 57.1 µM; further: nearly all actives have a fitted effect of over 65% in size
Method in brief: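 Using 20nM recombinant human CYP3A4 in potassium phosphate (200mM), substrate Luciferin-PPXE at 25uM, luminescent luciferin detection followed a 60-min RT NADPH reaction; data scaled to 57 uM ketoconazole.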

Row | Structure (SMILES) | Potency [1] | activity change, negative = inhibition [2] | Potency [3] | Potency [4] | activity change, positive = activation [5]
1 | Cc1ccccc1OC1C=CC(c2ccccc2)OC1CO (stereo not drawn) | inactive | -11.7% [at 11.4 µM] (inactive) | inactive | 5.01 µM (active) | –
2 | COC(=O)C1=C(C)N(Cc2ccccc2)C2=C3C(=O)CCCC3[C@@](O)(C(=O)OC)C(=O)N2C1c1ccccc1 (stereo partly drawn) | inactive | -20% [at 11.4 µM] (inactive) | inactive | inactive | –
3 | CC[C@@H](c1ccccc1)n1c(=O)n2n(c1=O)[C@H]1[C@H](O)[C@H]3O[C@@H]3/C(=N/OC/C=C(\C)CCC=C(C)C)[C@@H]1CC2 | inactive | – | – | – | -40.3% [at 11.4 µM] (inactive)
4 | COC(=O)NC(c1cccc(F)c1)C(C(C)=O)C(=O)OC (stereo not drawn) | inactive | -17.1% [at 11.4 µM] (inactive) | inactive | inactive | –
5 | CC12C=C(/C=C/CCc3ccco3)C(C)(C1)C(CCc1ccco1)CC2=O (stereo not drawn) | inactive | -9.62% [at 11.4 µM] (inactive) | – | inactive | –
6 | COC(=O)C/C=C/C(C)C(OC)c1ccccc1Br (stereo not drawn) | inactive | -5.95% [at 11.4 µM] (inactive) | inactive | inactive | –
7 | COc1ccc(OC2C=CC(c3ccccc3)OC2CO)cc1 (stereo not drawn) | inactive | – | – | – | -66.9% [at 11.4 µM] (inactive)
8 | COC(=O)CC1=COC(O)C2C(CO)=CC[C@@H]12 (stereo partly drawn) | inactive | -14.7% [at 11.4 µM] (inactive) | inactive | inactive | –
9 | C=CCC1C=CC(OC(=O)OCC)C(COC(=O)OCC)O1 (stereo not drawn) | inactive | -26.9% [at 11.4 µM] (inactive) | inactive | 0.794 µM (active) | –
10 | CC(C)=NOCc1cccc(-c2cc(-c3ccccc3)no2)c1 | 3.98 µM (active) | – | – | – | -40.1% [at 11.4 µM] (inactive)
11 | CCOP(=O)(CC(C(C)=O)C(O)c1ccccc1)OCC (stereo not drawn) | inactive | -15.8% [at 11.4 µM] (inactive) | inactive | inactive | –
12 | OCC1OC(c2ccccc2)C=CC1Oc1ccc(C2CCCC2)cc1 (stereo not drawn) | inactive | -14.3% [at 11.4 µM] (inactive) | inactive | inactive | –
13 | COC(=O)NC(c1ccc(F)cc1)C(C(C)=O)C(=O)OC (stereo not drawn) | inactive | -15% [at 11.4 µM] (inactive) | – | inactive | –
14 | C=CCOCC/C=C1/c2ccccc2C(OC)C1C (stereo not drawn) | inactive | – | – | – | -43.5% [at 11.4 µM] (inactive)
15 | O=C1C=C[C@@H](O)[C@@H]2[C@H]3C(=O)N(c4ccc(F)cc4F)C(=O)[C@@H]3CC[C@@H]12 | inactive | -59.6% [at 11.4 µM] (inactive) | inactive | inactive | –
16 | CC1CCC2C(=O)N3CCCC3C(=O)N2C1c1ccc(Br)cc1 (stereo not drawn) | 631 nM (active) and inactive | -43.7% [at 11.4 µM] (inactive) and -27.2% [at 11.4 µM] (inactive) | inactive | inactive | –
17 | Cc1ccc(OC2C(O)COC2/C=C/C#Cc2ccc(C(C)(C)C)cc2)cc1 (stereo not drawn) | inactive | -23% [at 11.4 µM] (inactive) and -25.5% [at 11.4 µM] (inactive) | inactive | inactive | –
